Assay results published in PubChem BioAssay AID1159580 (chemical genetic matrix, 2015).
“And” between values parts separate entries of the source, which are not always exact repeats. Identical values can stand only once. Among all 5,500 compounds or so, about 2,000 (36%) were called active. About 18% were inconclusive and are not listed. No stated cut-off is given here; in the data, active means normalized growth mostly below about 0.91 (no sharp cut-off); inconclusive means no clear call, values can overlap the other calls; inactive means mostly above about 0.92. This is one part of the list.

Experiment: chemical genetic growth profiling, strain panel (AID 1159580);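 further: tested at 20 µM; growth read once vehicle control cultures reached saturation at 30 °C; 1 = growth at the plate median or of vehicle wells; lower values mean less growth of the strain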
Conditions: S. cerevisiae deletion strains, growth OD

Measured: normalized growth

C[C@@H]1C(=O)O[C@H]2[C@H]1CC[C@@]1(C)C=CC(=O)[C@@]3(C)O[C@@]213
inactive: locus YAL013W, strain DEP1, active compounds read low 1 | locus YAL021C, strain ccr4, active compounds read low 1.01 | locus YAL026C, strain drs2, active compounds read low 1.02 | locus YAL030W, strain snc1, active compounds read low 1.01 | locus YBL061C, strain skt5, active compounds read low 1.01 | locus YBR009C, strain hhf1, active compounds read low 1.01 | locus YBR021W, strain FUR4, active compounds read low 1 | locus YBR023C, strain chs3, active compounds read low 1.02 | locus YBR171W, strain sec66, active compounds read low 1.02 | locus YBR229C, strain ROT2, active compounds read low 1.01 | locus YBR231C, strain swc5, active compounds read low 1.02 | locus YBR279W, strain paf1, active compounds read low 1.01 | locus YCL011C, strain gbp2, active compounds read low 1.01 | locus YCL016C, strain dcc1, active compounds read low 1 | locus YCL029C, strain bik1, active compounds read low 1.04 | locus YCL069W, strain vba3, active compounds read low 1.03 | locus YCR088W, strain abp1, active compounds read low 1.01 | locus YDL005C, strain med2, active compounds read low 1.02 | locus YDL035C, strain GPR1, active compounds read low 1.02 | locus YDL040C, strain nat1, active compounds read low 1 | locus YDL074C, strain BRE1, active compounds read low 1.02 | locus YDL101C, strain DUN1, active compounds read low 1.01 | locus YDL134C, strain PPH21, active compounds read low 0.993 | locus YDL185W, strain tfp1, active compounds read low 0.986 | locus YDL192W, strain arf1, active compounds read low 1.01 | locus YDR001C, strain nth1, active compounds read low 1.01 | locus YDR069C, strain doa4, active compounds read low 1.03 | locus YDR101C, strain arx1, active compounds read low 1.01 | locus YDR137W, strain rgp1, active compounds read low 0.982 | locus YDR150W, strain NUM1, active compounds read low 1.01 | locus YDR159W, strain sac3, active compounds read low 1.06 | locus YDR162C, strain NBP2, active compounds read low 1.02 | locus YDR195W, strain ref2 1.01 | locus YDR297W, strain sur2, active compounds read low 1 | locus YDR318W, strain mcm21, active compounds read low 1.02 | locus YDR334W, strain swr1, active compounds read low 1.02 | locus YDR335W, strain msn5, active compounds read low 1.01 | locus YDR388W, active compounds read low 1.01 | locus YDR392W, strain spt3, active compounds read low 0.996 | locus YDR502C, strain sam2, active compounds read low 1.02 | locus YEL003W, strain gim4, active compounds read low 1.01 | locus YEL037C, strain rad23, active compounds read low 1.02 | locus YEL061C, strain CIN8 (second series), active compounds read low 1.01 | locus YEL061C, strain CIN8, active compounds read low 1.01 | locus YER015W, strain faa2, active compounds read low 1.02 | locus YER016W, strain bim1, active compounds read low 1.01 | locus YER110C, active compounds read low 1.01 | locus YER111C, strain swi4, active compounds read low 1.02 | locus YER155C, strain BEM2 (second series), active compounds read low 1.03 | locus YER155C, strain BEM2, active compounds read low 0.996 | locus YER167W, strain BCK2, active compounds read low 1.02 | locus YFR010W, strain ubp6, active compounds read low 1.06 | locus YGL078C, strain dbp3, active compounds read low 1.03 | locus YGL086W, strain mad1, active compounds read low 1.02 | locus YGL167C, strain pmr1, active compounds read low 1.02 | locus YGL173C, strain kem1, active compounds read low 1.02 | locus YGL227W, strain vid30, active compounds read low 1.02 | locus YGL240W, strain doc1, active compounds read low 1.01 | locus YGL248W, strain PDE1, active compounds read low 1.02 | locus YGL253W, strain hxk2, active compounds read low 1.05 | locus YGR078C, strain PAC10, active compounds read low 1.02 | locus YGR135W, strain pre9, active compounds read low 1.03 | locus YGR229C, strain SMI1, active compounds read low 1.02 | locus YGR252W, strain gcn5, active compounds read low 1.06 | locus YHR013C, strain ard1, active compounds read low 0.995 | locus YHR027C, strain rpn1, active compounds read low 1.02 | locus YHR030C, strain SLT2, active compounds read low 1.01 and 1.04 | locus YHR079C, strain IRE1 (second series), active compounds read low 1.02 | locus YHR079C, strain IRE1, active compounds read low 1.04 | locus YHR094C, strain hxt1, active compounds read low 1 | locus YHR129C, strain ARP1, active compounds read low 1.01 | locus YHR142W, strain chs7, active compounds read low 1.02 | locus YHR200W, strain rpn10, active compounds read low 1.02 | locus YIL066C, strain RNR3, active compounds read low 1.02 | locus YIL073C, strain SPO22, active compounds read low 1.05 | locus YIL125W, strain kgd1, active compounds read low 1.03 | locus YIR030C, strain dcg1, active compounds read low 1.02 | locus YJL092W, strain hpr5, active compounds read low 1.02 | locus YJL095W, strain BCK1 (second series), active compounds read low 1.01 | locus YJL095W, strain BCK1, active compounds read low 1.03 | locus YJL115W, strain asf1, active compounds read low 1.02 | locus YJL129C, strain trk1, active compounds read low 1.04 | locus YJL134W, strain LCB3, active compounds read low 1 | locus YJL154C, strain vps35, active compounds read low 1.01 | locus YJL164C, strain tpk1, active compounds read low 1.01 | locus YJL166W, strain qcr8, active compounds read low 1.01 | locus YJL168C, strain set2, active compounds read low 1.01 | locus YJL187C, strain SWE1 (second series), active compounds read low 1.04 | locus YJR043C, strain POL32, active compounds read low 1.02 | locus YJR066W, strain TOR1, active compounds read low 0.959 | locus YJR075W, strain HOC1, active compounds read low 1.02
